Hits are enriched below; roughly 4.1% of the tested compounds scored in any of these assays.
hgDAF12 agonist – agonists of H. glycines DAF-12 nuclear receptor; HEK293 GAL4-hgDAF12 UAS-luciferase reporter, agonist luminescence; normalized to butyrate control; activation, % at 6.8 µM; 370,000 tested, 1.8% active; AID 687014;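 active means activation above a cutoff set at the mean of all screened compounds plus 3 SD, cut at about 10% in these data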;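 further: 0% = DMSO wells and 100% = sodium butyrate wells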
DAX1 inh-1 – NR0B1 (DAX1) inhibition. P51843. HEK293 Gal4-DAX1 luciferase reporter, luminescence. inhibition, % at 6.75 µM. 340,000 tested, 0.99% active. AID 504766;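 active means inhibition above the mean over all tested compounds plus 3 SD, cut at about 4.2% in these data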;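 further: 0% = DAX1-transfected cells with DMSO and 100% = empty-vector control cells with DMSO; inhibition shows as a rise in luminescence from relieved DAX1 repression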
Target sequence (P51843 207-470 limits assumed): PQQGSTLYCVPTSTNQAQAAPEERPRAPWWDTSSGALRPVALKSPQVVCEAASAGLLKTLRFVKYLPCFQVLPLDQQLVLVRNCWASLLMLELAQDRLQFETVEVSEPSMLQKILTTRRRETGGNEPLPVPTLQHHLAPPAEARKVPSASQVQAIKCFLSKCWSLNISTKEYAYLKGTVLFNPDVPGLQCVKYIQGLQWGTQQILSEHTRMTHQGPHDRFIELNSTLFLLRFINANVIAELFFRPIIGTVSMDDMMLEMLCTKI
hcDAF-12 act – H. contortus DAF-12 activation, primary screen; HEK293 hcDAF-12 lit1-tk-luc reporter, luminescence; 0% DMSO, 100% Δ7-dafachronic acid; AID 652067; 370,000 tested, 1.4% active; activation, % at 6.8 µM;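 active means activation above the mean of all tested compounds plus 3 SD, cut at about 5.5% in these data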;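 further: 100% = response to 3 µM Δ7-dafachronic acid high control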
ssDAF12 agonist – activators of S. stercoralis DAF-12 nuclear receptor | 370,000 tested, 1% active | HEK293 ssDAF-12/GRIP1 lit1-tk-luc reporter, luminescence; % of 3 µM dafachronic acid response | activation, % at 6.8 µM;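 active means activation above the mean over all tested compounds plus 3 SD, cut at about 0.9% in these data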;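 further: 0% = DMSO-only wells and 100% = 3 µM delta7-dafachronic acid wells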
DAX1 inh-2 – blocks DAX1 repression of SF-1 activated StAR promoter | AID 652010 | HEK293T StAR-luciferase reporter, SF-1/DAX-1 repression relief | 370,000 tested, 1.1% active | inhibition, % at 6.8 µM;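 active means inhibition above the mean over all tested compounds plus 3 SD, cut at about 3.6% in these data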;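 further: 0% = DAX-1 cells with DMSO and 100% = cells lacking DAX-1 with DMSO; higher inhibition means more luminescence from relief of DAX-1 repression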
DAX1 inh confirm – NR0B1 (human) inhibition, confirmation | shares compounds with DAX1 inh-2 | HEK293T StAR-promoter luciferase reporter, SF-1/DAX-1 repression | inhibition, % at 6.8 µM | 2,400 tested, 87% active | AID 652134;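 active means inhibition above the average of every tested compound plus 3 SD, cut at about 3.8% in these data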;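 further: 0% = DAX-1 cells with DMSO and 100% = no DAX-1 control cells with DMSO; active compounds raise luminescence by relieving repression of the StAR reporter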
SF1 AF2mut Luc – counter-screen for DAX1 inhibitors: nonselective inhibitors with SF-1 AF2 mutant; shares compounds with DAX1 inh-2; HEK293 StAR-luciferase, luminescence; inhibition, % at 6.8 µM; 2,400 tested, 78% active;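 active means inhibition above the mean of all tested compounds plus 3 SD, cut at about 3% in these data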;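 further: 0% = DAX-1 transfected cells with DMSO and 100% = cells without DAX-1 with DMSO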
LXRb hcDAF ctr – activates human LXR-beta, counter-screen for hcDAF-12 agonists; 3,400 tested, under 10 active; AID 743027; activation, % at 6.8 µM; HEK293 Gal4-LXR tk-luc reporter, luminescence, 24 h; normalized: DMSO 0%, positive control 100%; shares compounds with hcDAF-12 act;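 active means mean percent activation of the reporter above a cutoff set as the average over tested compounds plus their standard deviation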
Target sequence (P55055 whole entry, looked up, the tested form may be a part): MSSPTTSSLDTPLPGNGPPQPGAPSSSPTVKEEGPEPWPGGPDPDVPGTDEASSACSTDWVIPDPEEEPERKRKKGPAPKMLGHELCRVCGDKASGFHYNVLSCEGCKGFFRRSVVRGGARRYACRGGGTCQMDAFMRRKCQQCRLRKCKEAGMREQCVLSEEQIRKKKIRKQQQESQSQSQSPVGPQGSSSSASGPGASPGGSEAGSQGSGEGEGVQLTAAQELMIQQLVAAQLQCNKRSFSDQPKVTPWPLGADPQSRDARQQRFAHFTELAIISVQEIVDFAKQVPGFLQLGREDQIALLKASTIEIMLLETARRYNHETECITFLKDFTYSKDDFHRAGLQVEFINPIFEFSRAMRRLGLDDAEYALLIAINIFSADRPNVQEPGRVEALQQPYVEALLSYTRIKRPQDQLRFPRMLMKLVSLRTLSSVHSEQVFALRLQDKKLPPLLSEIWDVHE
hcDAF12 ag – hcDAF-12 agonism, confirmation assay. activation, % at 6.8 µM. shares compounds with hcDAF-12 act. 3,400 tested, 61% active. HEK293 hcDAF-12 lit1-tk-luc reporter, luminescence; % of Δ7-dafachronic acid response;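 active means mean activation across triplicate tests above the threshold derived from the earlier primary screen, cut at about 5.5% in these data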;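 further: 0% = DMSO only wells and 100% = 3 µM Δ7-dafachronic acid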
hgDAF12 conf – confirmation of H. glycines DAF-12 agonists; shares compounds with hgDAF12 agonist; HEK293 GAL4-hgDAF12 luciferase reporter, agonist mode; percent of butyrate response; activation, % at 6.8 µM; 3,300 tested, 80% active; AID 743050;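 active means mean activation over triplicate wells above the hit cutoff derived from the earlier primary screen, cut at about 11% in these data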;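 further: 0% = DMSO low control and 100% = 2 mM sodium butyrate high control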
LXRb DAF12 ctr – counter-screen for DAF-12 agonists: agonists of human LXR-beta; shares compounds with hgDAF12 agonist; HEK293 Gal4-LXR luciferase reporter, 24 h; activation, % at 6.8 µM; 3,300 tested, under 10 active; AID 743051;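 active means mean activation of the triplicate above a set limit carried over from the primary screen, none filed active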
* hit, by the source's call; x = not tested or not shown.

SMILES	hgDAF12 agonist	DAX1 inh-1	hcDAF-12 act	ssDAF12 agonist	DAX1 inh-2	DAX1 inh confirm	SF1 AF2mut Luc	LXRb hcDAF ctr	hcDAF12 ag	hgDAF12 conf	LXRb DAF12 ctr
CC(=O)N1CCCN(S(=O)(=O)c2ccc3c(c2)oc(=O)n3C)CC1	1	x	0	-1	0	x	x	x	x	x	x
CCOC(=O)[C@]12CCCC=C1N(Cc1ccccc1)C(=O)[C@H](CC(=O)NCc1ccccc1)C2	0	x	0	-1	0	x	x	x	x	x	x
Cc1cnc(NC(=O)CSc2ccc(Cl)cc2)s1	1	0	-4	-1	0	x	x	x	x	x	x
O=Nc1c2cc3ccccc3[nH]c-2c2ccccc12	23*	0	10*	1.1*	7.7*	9.8*	8.4*	2	12*	23*	1
O=Nc1c(O)c2ccccc2c2ccccc12	-12	-6	-5	-2	-3	x	x	x	x	x	x
O=C(Nc1ccc2c(c1)OCO2)c1cnc(Cl)c(Cl)c1	21*	3	6.3*	1.8*	5.6*	8.1*	6.5*	x	x	16*	1
Cc1ccc(C(=O)Nc2ccc3c(c2)OCO3)cc1Cl	18*	4.8*	6.1*	0	11*	11*	6.6*	x	x	20*	1
O=C(CSc1nc2ccccc2nc1N1CCCC1)N1CCN(C(c2ccccc2)c2ccccc2)CC1	1	x	0	-1	-1	x	x	x	x	x	x
O=C(NC(=S)Nc1cc([N+](=O)[O-])ccc1O)c1ccc2c(c1)OCO2	16*	1	9.2*	0	10.0*	16*	7.4*	2	9.7*	18*	1
Cc1n[nH]c(C)c1S(=O)(=O)NC(C)Cc1ccccn1 (stereo unspecified)	3	x	2	-1	0	x	x	x	x	x	x
Cc1ccccc1Cn1cc(COC(=O)Nc2ccc(F)cc2)nn1	0	x	2	0	2	x	x	x	x	x	x
Brc1ccc(-c2nn3c(-c4ccccc4)nnc3s2)cc1	-2	x	-3	-1	0	x	x	x	x	x	x
COC(=O)C1CN(Cc2cn(CCC3OCCO3)nn2)CCS(=O)(=O)N1Cc1ccccc1 (stereo unspecified)	4	x	0	-2	0	x	x	x	x	x	x
O=C(Nc1ccc2c(c1)OCO2)Nc1ccccc1F	19*	0	2	0	11*	13*	6.9*	x	x	15*	1
CC(=O)N1CCN(C(=O)C2CCCN(C(=O)c3ccc4c(c3)NC(=O)CS4)C2)CC1 (stereo unspecified)	-3	x	-2	-1	0	x	x	x	x	x	x
Cc1oc(-c2ccccc2)cc1C(=O)Nc1ccccc1	5	-1	1	-1	0	x	x	x	x	x	x
c1ccc2nc3c(ccc4ccccc43)cc2c1	21*	2	12*	0.9*	4.5*	12*	10*	1	11*	16*	1
Cc1ccc(C(=O)COC(=O)c2cc(=O)[nH]c3ccccc23)cc1	-4	1	0	-1	1	x	x	x	x	x	x
Cc1ccccc1NC(=O)c1ccc(-c2ccc(Cl)cc2Cl)o1	0	0	0	-1	0	x	x	x	x	x	x
OC(c1ccccc1)c1nc(-c2cc3ccccc3o2)cs1 (stereo unspecified)	17*	x	5	0	6.9*	11*	6.4*	x	x	15*	1
CN(C)c1ccc(-c2csc(C(O)c3ccccc3)n2)cc1 (stereo unspecified)	14*	x	4	0	6.4*	9.5*	8.6*	x	x	19*	1
O=C(/C=C/Nc1ccc(F)cc1F)c1ccco1	25*	-1	15*	2.1*	7.5*	7.2*	2	2	20*	14*	1
O=C(Nc1ccc(Cl)cc1Cl)c1ccc2c(c1)OCCO2	14*	-1	7.5*	1	8.7*	17*	6.7*	2	6.3*	17*	1
COC(=O)Nc1nc2ccc(SC(C)C)cc2[nH]1	6	-1	0	0	-2	x	x	x	x	x	x
Cc1c(C(=O)Nc2ccccc2)csc1-c1ccccc1	20*	0	8.1*	1.7*	6.0*	16*	5.6*	2	6.5*	25*	1
SMILES	hgDAF12 agonist	DAX1 inh-1	hcDAF-12 act	ssDAF12 agonist	DAX1 inh-2	DAX1 inh confirm	SF1 AF2mut Luc	LXRb hcDAF ctr	hcDAF12 ag	hgDAF12 conf	LXRb DAF12 ctr
CC(=O)CC[C@@H]1CC[C@]2(CCCN(C(=O)C3CCCC3)C2)O1	-2	x	3	-1	1	x	x	x	x	x	x
Nc1nn(-c2cccc(F)n2)cc1-c1ccccc1	17*	2	11*	1.1*	4.6*	12*	3.7*	2	9.3*	19*	1
COc1ccc(-c2nnc(SCC(=O)/C(C#N)=C(\C)N)o2)cc1	16*	-1	6.7*	1	4.7*	13*	4.5*	1	6.9*	18*	1
Cc1ccc(C2CCC3(CCC(=O)N3CCOC(=O)Nc3cccc(C#N)c3)CC2)cc1 (stereo unspecified)	3	x	0	-1	0	x	x	x	x	x	x
Cn1c(C(=O)Nc2ccc3c(c2)OCO3)cc2sccc21	17*	4.8*	14*	2.5*	5.5*	11*	7.0*	1	16*	19*	1
COc1cc([N+](=O)[O-])ccc1NC(=S)NNC(=O)c1ccc2c(c1)OCO2	2	0	1	-1	0	x	x	x	x	x	x
O=C(C1CCCN(S(=O)(=O)c2ccccc2F)C1)N1CCN(Cc2ccccc2)CC1 (stereo unspecified)	0	x	-1	-2	-1	x	x	x	x	x	x
O=[N+]([O-])c1ncccc1OCCOc1ccc(Cl)cc1Cl	4	x	-2	-2	x	x	x	x	x	x	x
Cc1cccc(NC(=O)c2ccco2)c1C	-1	2	1	-1	0	x	x	x	x	x	x
CCCCOc1cccc(C(=O)NCCc2ccccc2-c2ccccc2CCC(=O)NCc2ccccc2)c1	3	x	1	-1	0	x	x	x	x	x	x
Cc1ccc2c(CN(C)Cc3ccccc3)cc(=O)oc2c1	14*	x	2	1	6.8*	6.0*	3	x	x	11*	1

Compound activity deposited in PubChem by The Scripps Research Institute Molecular Screening Center.
